Test results taken from PubChem BioAssay (NCI).
This is part of a sample that, as a whole, favours compounds with a hit. Of some 83,000 tested, about 20% had one in any assay.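 48-hour exposure, single concentration, 96-well plates; percent growth endpoint where 0 means no net growth. Active: below 10.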 A number with no mark means an inactive call. The source made the active and inactive calls.

Experiments:
Experiment in all cases: NCI-60 one-dose screen, 48 h (100 = growth as untreated, 0 = no growth, -100 = all killed)
Conditions in all cases: 10 µM unless noted
NCI-H23 lung = test system: NCI-H23 lung
NCI-H226 lung = test system: NCI-H226 lung
NCI-H322M lung = test system: NCI-H322M lung
HOP-62 NSCLC = test system: HOP-62 NSCLC
NCI-H460 lung = test system: NCI-H460 lung
HOP-92 NSCLC = test system: HOP-92 NSCLC
NCI-H522 lung = test system: NCI-H522 lung
A549/ATCC NSCLC = test system: A549/ATCC NSCLC
786-0 renal = test system: 786-0 renal
COLO 205 colon = test system: COLO 205 colon

Compound	growth (NCI-H23 lung)	growth (NCI-H226 lung)	growth (NCI-H322M lung)	growth (HOP-62 NSCLC)	growth (NCI-H460 lung)	growth (HOP-92 NSCLC)	growth (NCI-H522 lung)	growth (A549/ATCC NSCLC)	growth (786-0 renal)	growth (COLO 205 colon)
COc1cc2c(c(OC)c1OC)C(=O)CC(c1cccc(NC(=O)c3cc(NC(=O)[C@@H](N)CO)ccc3C)c1)O2 (stereo not given in full)	112%	103%	108%	108%	123%	114%	93%	102%	107%	131%
O=C(/C=C/c1cccc(OCc2ccccc2)c1)c1nc2ccccc2[nH]1	63.7%	1.49% (active)	92.3%	50.5%	63%	22.7%	72.8%	39.1%	-60.7% (active)	-31.7% (active)
O=C(Nc1cccc(-n2cnc3cc(-c4ccc(O)cc4)ccc32)c1)C1CC1	40.1%	13.8%	48%	44.7%	7.41% (active)	125%	5.82% (active)	27.4%	25.8%	34.2%
O=C(NNc1nc2cc(C(F)(F)F)ccc2n2cccc12)c1cnccn1	-27.5% (active)	-53.5% (active)	-13.6% (active)	-73.4% (active)	-30.3% (active)	-74% (active)	-60.2% (active)	-60.5% (active)	-99.1% (active)	-72.3% (active)
Nc1nnc(-c2c[nH]c3ncc(Br)cc23)c(-c2c[nH]c3ccc(F)cc23)n1	33.3%	50.2%	50.5%	46.6%	25.7%	72.9%	50.5%	40.7%	39.2%	16.2%
CCCCCCCCOc1cccc(S(=O)(=O)Nc2ccc(C)cc2C(=O)O)c1	96.3%	98.4%	94.5%	99.8%	98.4%	80.1%	86.5%	84.2%	99.4%	112%
COc1cc2c(c(OC)c1OC)C(=O)CC(c1cccc(NC(=O)c3cc(N)ccc3Cl)c1)O2 (stereo not given)	71.9%	54.3%	89%	77.3%	67.2%	69.5%	8.06% (active)	71.5%	84.7%	86.2%
COc1cc(C2CC(c3cc(OC)c(OC)c(OC)c3)=Nc3c(N)nc(N)nc3N2)ccc1Oc1nc(NCCO)nc(N2CCOCC2)n1 (stereo not given)	95.8%	84.2%	86.2%	90.4%	106%	103%	87.2%	99.2%	97.6%	110%
C(=C\c1cc(/C=C/c2ccccc2)c2ccccc2n1)/c1ccccc1	82.2%	106%	120%	109%	102%	84%	93.4%	101%	80.7%	118%
COc1cc(C2CC(c3cc(OC)c(OC)c(OC)c3)=NN2C(C)=O)ccc1OCc1ccc(F)cc1 (stereo not given)	56.7%	49.8%	66.1%	74.2%	49%	17.3%	42.1%	50.8%	57.8%	58.5%
CSc1ccccc1NC(=O)c1ccc2nn(/C(C#N)=C/c3ccccn3)nc2c1	-83.9% (active)	-96.8% (active)	25.3%	0.554% (active)	-36.9% (active)	-23.8% (active)	-92.7% (active)	0.0722% (active)	-96.5% (active)	-84% (active)
CC(C)CSc1nc(NCCc2c[nH]c3ccccc23)c(C#N)c(-c2ccc(F)cc2)n1	72.9%	44.9%	91.2%	34.9%	11.6%	50.9%	62.4%	51.2%	67.9%	31.6%
COc1ccc2oc3c4[nH]c5ccccc5c4c4c(c3c2c1)C(=O)N(C(=O)OC(C)(C)C)C4=O	-19.9% (active)	-1.92% (active)	3.12% (active)	-18% (active)	4.57% (active)	-14.6% (active)	-30.7% (active)	0.48% (active)	11.6%	-40.9% (active)
O=c1c2ccccc2nc(-c2ccccc2)n1/N=C/c1ccc2ccccc2c1	68.2%	53.3%	80.1%	55.7%	8.58% (active)	79.7%	63.1%	41.8%	53%	58.2%
C=Cn1cc(C(=O)O)c(=O)c2cc(F)c(N3CCN(c4nccc(-c5nccs5)n4)CC3)cc21	-60.5% (active)	-20.5% (active)	-14.5% (active)	-34.4% (active)	9.63% (active)	-32.7% (active)	-76.6% (active)	-34.3% (active)	-22.3% (active)	-61.5% (active)
Cc1ccccc1[C@H]1C(C(=O)c2ccc(Cl)cc2)C2(N[C@@H]1c1ccccc1)C(=O)Nc1ccc(Cl)cc12 (stereo not given in full)	-56.2% (active)	-60.2% (active)	22.1%	-63.7% (active)	1.55% (active)	-44.4% (active)	-48.6% (active)	-29.2% (active)	-39.3% (active)	-75.7% (active)
CCN1CCN(Cc2ccc(C(=O)Nc3cccc(C#Cc4cccc5[nH]nc(N)c45)c3)cc2C(F)(F)F)CC1	-82.6% (active)	-35.2% (active)	-95.2% (active)	-66.1% (active)	-39.2% (active)	-69.8% (active)	-59.9% (active)	-84.8% (active)	-98.5% (active)	-86.6% (active)
COc1ccc(NC(=O)c2sc3nc(C(C)C)ccc3c2N)cc1	75.3%	71.7%	69.5%	93.2%	88%	61.4%	75.7%	59.2%	97.5%	113%
Nc1nc(C(F)(F)F)cs1	104%	98.9%	104%	101%	107%	107%	98.3%	103%	98.4%	114%
